This is an account of results in PubChem BioAssay (Tox21).

Structures are written as SMILES. Values without a mark were called inactive. The source made the active and inactive calls. Calls follow the shape of the dose curve; as a rule, active = well fitted curve in the direction sought with a large enough effect in the repeat runs; inconclusive = weak or mixed curves; inactive = flat fitted curve, though single readings scatter.
% is scaled to controls: 0 for no effect and ±100 for the full control effect.

This test is described as follows: qHTS assay to test for compound auto fluorescence at 535 nm (green) in HEK293 cell free culture (AID 720682). As to conditions: cell-free medium, green autofluorescence 485/535 nm, active compounds read high; series mostly up to 91.3 µM; activity change: at the top concentration. From the text: U.S. Tox21 Program National Center for Advancing Translational Sciences [NCATS] NIH Chemical Genomics Center [NCGC] U.S. Environmental Protection Agency [EPA] National Institutes of Environmental Health Sciences [NIEHS] National Toxicology Program [NTP] U.S. Food and Drug Administration [FDA] Tox21 Assay Overview: Compound auto fluorescence often interferes with screening of the compound library against various biological targets and signaling pathways. Some of these compounds may have fluorophoric properties. Such properties may interfere with the assay outputs resulting in false positives and/or negatives. To decrease such complications and ensure the compound activities are relevant in terms of biological response, the Tox21 10K compound library was screened for auto fluorescence. From the fluorophores used as reporter signals in our screening assays, the auto fluorescence equivalencies of compounds against three fluorophores have been evaluated: Triamterene, Fluorescein and Rose Bengal sodium for blue, green and red fluorescence, respectively. The fluorescence intensities were measured using Excitation/Emission wavelengths at 405/460nm, 485/535nm and 540/590nm for blue, green and red labels, respectively. This assay includes the green fluorescence data.
Tox21 Assay Protocol Summary: 5 uL of culture medium (DMEM containing 10% FBS) per well was dispensed into black wall/clear bottom 1536-well plates using a Multidrop Combi Dispenser (ThermoFisher Scientific, Waltham, MA). After 23 nL compound or DMSO vehicle was transferred into assay plate by a pintool work station (Kalypsys, San Diego, CA), fluorescence intensities in the assay plates were measured by an Envision (PerkinElmer, Shelton, CT) plate reader using three labels for measuring blue, green and red fluorescence at […] 460, 535 and 590nm respectively.
Regarding `CN1C[C@@H]2C[C@H]1CN2c1cc2c(cc1F)c(=O)c(C(=O)O)cn2C1CC1`, the “activity change” value was 0.0199% [at 46 µM].

Take `CCC(C)OC(C)CC` (stereo not given): the “activity change” value was -0.0126% [at 95.7 µM]. Still for that read-out and setting: in the case of `CCC[C@@H]1C[C@@H](C(=O)N[C@@H]([C@H]2O[C@H](SC)[C@H](O)[C@@H](O)[C@H]2O)[C@@H](C)O)N(C)C1` it was -0.511% [at 46 µM]; in that of `CCCCC1CCC(O)CC1` (stereo not given), 0.06%. On to `CC(C)COC(=O)c1ccccc1`, for which the “activity change” value is 0.0289%. On the same count and under the same terms, in the case of `O=[N+]([O-])c1c(Cl)cc(Cl)cc1Cl` it was 0.0399%; in that of `C=C(C)c1cccc(C(C)(C)N=C=O)c1`, 0.0291%.

`CN(C)CC/C=C1/c2ccccc2COc2ccc(CC(=O)O)cc21`: the “activity change” value is -0.0241% [at 46 µM].

In the case of `C=C(C)[C@@H]1CC=C(C)C(=O)C1`, the “activity change” value is -0.0017%.

Consider `CCOC(CN1CCN(CC(C)C(=O)c2ccccc2)CC1)c1ccccc1` (stereo not given), for which the “activity change” value was -0.0009% [at 46 µM]. On the same count and under the same terms, in the case of `CC1=C(C(=O)O)N2C(=O)[C@@H](NC(=O)[C@H](N)c3ccccc3)[C@H]2SC1` it was 0.0533% [at 46 µM]; in that of `COC(=O)c1cccc(Cl)c1`, -0.0118%.

Regarding `N[C@@H](CSCCCO)C(=O)O`, the “activity change” value is -0.0332% [at 46 µM]. Turning to `CO[C@@]1(NC(=O)Cc2cccs2)C(=O)N2C(C(=O)O)=C(COC(N)=O)CS[C@@H]21`, the molecule was classed as inactive.

On to `CCCCCc1cccc(=O)o1`, for which the “activity change” value is 0.307%.

`Cc1ccccc1C(N)=O`: the “activity change” value is -0.0683%. The same measure, in the same setting: in the case of `CC(CO)(CO)CO` it was 0.0325% [at 95.7 µM]. On the same count and under the same terms, in the case of `CCCC(=O)Nc1ccc(OCC(O)CNC(C)C)c(C(C)=O)c1` (stereo not given) it was -0.021% [at 18.6 µM]; in that of `CCCc1ccc(O)cc1`, 0.0259%; in that of `CC(C)Nc1ccccc1`, 0.0098%. The same measure, in the same setting: next, `CC1=NN(c2ccc(S(=O)(=O)O)cc2)C(=O)C1`: -0.072%; `CC1=C(C(=O)O)N2C(=O)[C@@H](NC(=O)[C@H](N)C3=CCC=CC3)[C@H]2SC1`: -0.0139% [at 46 µM]; `CC(=O)OCC(=O)Nc1cc(C#N)cc(NC(=O)COC(C)=O)c1Cl`: -0.0592% [at 46 µM].

`CCCC(CC)c1ccccc1` (stereo not given): the “activity change” value is -0.0337%. On the same count and under the same terms, next, `C=C(C)[C@@H]1CC=C(C)CC1`: 0.0388%; `CCCCCCCCCCCCCCC(=O)NC(CO)CCCCCCCCCCCCCC` (stereo not given): 0.0995%; `COc1ccc2c(c1)c1c3n2CCN(C)C3=NCC1`: -0.0251% [at 46 µM]. Regarding `CC/C(C)=N\O[Si](C)(O/N=C(\C)CC)O/N=C(\C)CC`, the “activity change” value is -0.0347% [at 95.7 µM].

Turning to `COc1c2occc2c(OC)c2c(=O)cc(C)oc12`, the activity change was 0.0751% [at 18.6 µM]. On to `O=Cc1ccccc1Cl`, for which the “activity change” value is 0.033%. Still for that read-out and setting: next, `CC(=O)CCC1=C(C)CCCC1(C)C`: 0.0315%; `OC[C@@H](O)C(O)[C@@H](O)CO` (stereo not given in full): 0.0296% [at 95.7 µM]. On the same count and under the same terms, in the case of `CCOCCOCC` it was -0.044% [at 95.7 µM]. On the same count and under the same terms, in the case of `CC/C=C\CCOC(=O)c1ccccc1O` it was -0.0108%.

For the molecule `COc1cc2c(cc1OC)C(=O)C(CC1CCN(Cc3ccccc3)CC1)C2` (stereo not given), the “activity change” value is -0.0351% [at 46 µM]. Still for that read-out and setting: in the case of `Fc1ccccc1` it was 0.0345%; in that of `O=C(O)CCCCCC(=O)O`, -0.0013%.

On to `C#CCN[C@@H]1CCc2ccccc21`, for which the “activity change” value was 0.0514% [at 46 µM].

As to `Cc1ccc(C(=O)O)cc1[N+](=O)[O-]`, the “activity change” value was -0.0004%. On to `Cn1nnc2c(C(N)=O)ncn2c1=O`, for which the “activity change” value is -0.108% [at 46 µM].
